From PubChem BioAssay
PrPC surface inh = inhibitors of human cell surface prion protein PrPC, primary screen, cell-based, TR-FRET; Major prion protein (Homo sapiens), P04156; AID 720596, 2013; inhibition, % at 13.8 µM; TR-FRET read-out; actives 0.43% (n = 370,000); in the data active means inhibition above about 24%
VHR inh abs = VHR1 phosphatase inhibitors, primary screen, biochemical, absorbance, uHTS; Dual specificity protein phosphatase 3 (Homo sapiens), P51452; recombinant VHR phosphatase, pNPP absorbance; inhibition, % at 13.3 µM; actives 0.52% (n = 290,000); AID 1654, 2009; in the data active means inhibition above about 50%
Target sequence (P51452 whole entry, looked up): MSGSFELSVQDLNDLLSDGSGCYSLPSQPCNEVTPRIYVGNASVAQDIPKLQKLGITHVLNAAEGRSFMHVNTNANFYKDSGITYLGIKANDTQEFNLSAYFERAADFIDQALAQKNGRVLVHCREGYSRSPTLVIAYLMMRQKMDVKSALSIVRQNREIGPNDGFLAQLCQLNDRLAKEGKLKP
BJeLR lethal = MLPCN primary cell-based screen for lethality selective to Ras in HRASV12 cells; actives 0.17% (n = 300,000); BJeLR (HRASV12) viability, CellTiter-Glo ATP luminescence, 48 h; inhibition, % (test concentration not listed); in the data active means inhibition above about 50%
SARS 3CLpro inh = SARS-CoV 3CLpro protease inhibitors, primary screen, biochemical, quenched FRET; inhibition, % at 6 µM; actives 0.14% (n = 290,000); recombinant SARS-CoV 3CLpro, quenched FRET peptide cleavage; AID 1706, 2009; Replicase polyprotein 1ab (Severe acute respiratory syndrome coronavirus), P0C6X7; in the data active means inhibition above about 12%
Large screens that a line does not name were inactive. Only some compounds are listed: those with a hit (about 1.1% of all), similar ones and a draw of the others.

Cc1ccccc1N(C(=O)Cc1ccsc1)C(C(=O)NC1CCCCC1)c1ccc(F)cc1 (stereo unspecified)	VHR inh abs 56.3
COc1ccc(NC(=O)c2ccccc2[N+](=O)[O-])cc1	VHR inh abs 55
NNC(=O)c1[nH]c2ccc(Br)cc2c1-c1ccccc1	none
O=c1[nH]c(=S)[nH]c2sc3c(c12)CCCCCC3	none
COc1ccc(-c2cn(CC[C@@H]3CC[C@H](NC(=O)Cc4ccccn4)[C@@H](CO)O3)nn2)cc1	none (no result: VHR inh abs, BJeLR lethal, SARS 3CLpro inh)
COc1ccc(-c2noc(CCC(=O)NCCc3ccccc3)n2)cc1	none (no result: VHR inh abs)
C=CCNC(=O)N1CCC(n2nccc2NC(=O)CCCc2ccccc2)CC1	VHR inh abs 55.6
CCC(NC(=O)NC1=NCCS1)(C(F)(F)F)C(F)(F)F	VHR inh abs 57
CCCCc1nnc(NC(=O)CSCc2cc(=O)n3c(C)csc3n2)s1	none
N=c1sccn1Cc1ccc(Cl)cc1Cl	none
Cc1ccc(SCC(=O)Nc2nnc(C(C)(C)C)s2)cc1	VHR inh abs 54.3
COc1cccc(N2CCN(CC(=O)Nc3ccccc3C(=O)NCc3ccccc3)CC2)c1	none (no result: VHR inh abs, BJeLR lethal, SARS 3CLpro inh)
CC(=O)n1cc(N(C(=O)CCl)c2ccccc2)c2ccccc21	BJeLR lethal 100.4
COC(=O)C1CN(Cc2ccc(OC)cc2)CCS(=O)(=O)N1Cc1cn(CCOC(C)=O)nn1 (stereo unspecified)	none (no result: VHR inh abs, BJeLR lethal, SARS 3CLpro inh)
CCN(CC)CCNc1oc(-c2ccccc2)nc1S(=O)(=O)c1ccccc1	none (no result: VHR inh abs, BJeLR lethal, SARS 3CLpro inh)
CCCCc1nnc(NC(=O)CSCc2cc(=O)n3cc(C)sc3n2)s1	VHR inh abs 56
O=C(COC(=O)c1cccnc1)Nc1ccccc1	VHR inh abs 57.3
CCOc1ccc(CCN2C(=O)C(=O)N([C@@H](Cc3ccccc3)CN3CCC[C@H]3CN3C(=O)C(=O)NC[C@@H]3Cc3ccccc3)C[C@@H]2Cc2ccc(O)cc2)cc1	none (no result: VHR inh abs, BJeLR lethal, SARS 3CLpro inh)
COc1ccc(-c2nc3ccccn3c2NCc2ccc3c(c2)OCO3)cc1	none
COc1ccc(C2C3=C(CC(C)(C)CC3=O)Oc3ncn(Cc4ccccc4)c(=N)c32)cc1 (stereo unspecified)	VHR inh abs 55.3
O=C(NCCN1CCC(n2c(=O)[nH]c3ccccc32)CC1)c1ccc(F)cc1Cl	none (no result: VHR inh abs, BJeLR lethal, SARS 3CLpro inh)
O=C(NCc1cccc(Cl)c1)c1ccc2nc[nH]c2c1	VHR inh abs 55.6
CCN1C/C(=C/c2ccc(OC)c(O)c2)C(=O)/C(=C/c2ccc(OC)c(O)c2)C1	BJeLR lethal 55
COc1ccc(/C=C(\NC(=O)c2cccs2)C(=O)NC(C)(C)C)cc1OC	VHR inh abs 53.0
COc1ccc(S(=O)(=O)/N=C2\C=C(Nc3ccc(O)cc3)C(=O)c3ccccc32)cc1	PrPC surface inh 56, BJeLR lethal 51
O=C(c1ccc(F)cc1)N1CCC2(CC1)NCCc1[nH]cnc12	VHR inh abs 55.6
O=C(CNc1nnnn1-c1ccccc1)N1CCCC1	none (no result: VHR inh abs, BJeLR lethal, SARS 3CLpro inh)
Cc1sc2nc[nH]c(=O)c2c1-c1ccc(F)cc1	none
CC(C)Oc1ccc(CNC(=O)Cn2ccc3cc(S(=O)(=O)N4CCCC4)ccc32)cc1	VHR inh abs 53
COC(=O)[C@H](CC(C)C)NC(=O)Cn1cnc2c(NCc3ccccc3)ncnc21	none (no result: VHR inh abs, BJeLR lethal, SARS 3CLpro inh)
CC(C)C[C@@H]1COc2cccc(N3CCN(Cc4ccccc4F)CC3)c2S(=O)(=O)N1	none (no result: VHR inh abs, BJeLR lethal, SARS 3CLpro inh)
COC(=O)[C@H](CC(C)C)N(CCc1cn(Cc2ccccc2)nn1)S(=O)(=O)c1ccccc1Br	none (no result: VHR inh abs, BJeLR lethal, SARS 3CLpro inh)
CN1CCC(=O)N([C@H](CC#N)c2ccccc2)CC1	VHR inh abs 52
COCCN1Cc2cc(C(=O)OC)c3c(c2C1=O)c1cc(F)ccc1n3C(=O)c1ccccc1	none (no result: VHR inh abs, BJeLR lethal, SARS 3CLpro inh)
Cc1cc(C)c2c(CC(=O)NN(C)C)coc2c1	VHR inh abs 52.9
C=C1C(=O)C23CCC4C(C)(C(=O)OC)CCCC4(C)C2CCC1(O)C3 (stereo unspecified)	PrPC surface inh 86 (no result: VHR inh abs, BJeLR lethal, SARS 3CLpro inh)
O=C(NCc1ccc(Cl)cc1)c1ccc2nc[nH]c2c1	none
CCOC(=O)C1(C)CCCN1C(=O)c1ccc(Cl)nc1 (stereo unspecified)	none (no result: VHR inh abs, BJeLR lethal, SARS 3CLpro inh)
Cc1cc(C)nc(NS(=O)(=O)c2ccc(NC(=O)Cc3ccc(F)cc3)cc2)n1	VHR inh abs 54
CCCCc1c(-c2ccccc2OC)ncn1Cc1cccc(F)c1F	none (no result: VHR inh abs, BJeLR lethal, SARS 3CLpro inh)
CC(=O)OCC(=O)C12OC(C)(C)OC1CC1C3CC=C4CC(O)CCC4(C)C3CCC12C (stereo unspecified)	none (no result: VHR inh abs, BJeLR lethal, SARS 3CLpro inh)
CC(=O)N(c1ccccc1)c1c(F)c(F)c(F)c(F)c1F	none
Cc1ccccc1Nc1nc(N)nc(CN(C)c2ccccc2)n1	none
COC(=O)c1sccc1NC(=S)N1C(C)CCCC1C (stereo unspecified)	VHR inh abs 50.6
Cc1ccc(OCC(=O)Nc2ccccc2N2CCOCC2)c(C)c1	VHR inh abs 51.5
CC(=O)Nc1ccc(NC(=O)CSc2ncnc3sc(C)c(C)c23)cc1	none
C/C(=N\NC(=O)C1CC1)c1ccccc1Br	none
O=C(NCc1ccccc1)c1cc(-c2ccncc2)nc2ccccc12	VHR inh abs 53
COc1ccc(/C=C2\CN(Cc3ccccc3)C/C(=C\c3ccc(OC)c(O)c3)C2=O)cc1O	BJeLR lethal 69
C/C=C1\NC(=O)[C@H](C)NC(=O)[C@@H](NC(=O)[C@@H](Cc2ccc(O)cc2)NC(=O)[C@@H](NC(=O)/C(C)=C/C)C(C)C)[C@@H](C)OC(=O)[C@H](CCCCc2ccc(O)cc2)NC(=O)[C@@H](CCC(=O)O)NC1=O	none (no result: VHR inh abs, BJeLR lethal, SARS 3CLpro inh)
S=C(Nc1cccc(Cl)c1)Nc1cccc2cnccc12	VHR inh abs 50.8 (no result: PrPC surface inh, BJeLR lethal)
CCOc1ccc(S(=O)(=O)N2CCN(c3ccccn3)CC2)cc1	VHR inh abs 56
COC(=O)Cc1nnn2c1CC(OC)c1ccccc1-2 (stereo unspecified)	none (no result: VHR inh abs, BJeLR lethal, SARS 3CLpro inh)
CN(C)c1nc(NNC(=O)c2ccccc2)nc(N(C)C)n1	none (no result: VHR inh abs, BJeLR lethal, SARS 3CLpro inh)
COc1ccc(C=C2C(=O)c3ccccc3C2=O)cc1O	none
Cc1cc(C)cc(N(C(=O)CNC(=O)c2cccs2)C(C(=O)NC2CCCC2)c2cccnc2)c1 (stereo unspecified)	none
Cc1cccc(N(C(=O)CNC(=O)c2cccs2)C(C(=O)NC2CCCC2)c2cccnc2)c1 (stereo unspecified)	VHR inh abs 57
O=C(c1oc(=O)c2ccccc2c1-c1ccccc1)N1CCOCC1	VHR inh abs 50.8
CC/C(=N\NC(=O)C1CCCC1)c1ccc(Br)cc1	VHR inh abs 50
CCOC(=O)C(CC)n1cnc2c(nnn2-c2ccc(C)cc2)c1=O (stereo unspecified)	none
Cc1ccc(Cc2c(-c3ccc(F)cc3)nc3ccc(Br)cn23)cc1	none (no result: VHR inh abs, BJeLR lethal, SARS 3CLpro inh)
CCNC(=S)NNC(=O)c1cc(-c2ccc(OCC)cc2)nc2ccccc12	BJeLR lethal 54
CC(OC(=O)CCCN=C1NS(=O)(=O)c2ccccc21)C(=O)NC1CCCCC1C (stereo unspecified)	none
